Experimental data from PubChem BioAssay (Tox21).
Records with an inconclusive call do not appear. Unmarked numbers belong to inactive results. Calls follow the shape of the dose curve; as a rule, active = well fitted activation curve with a large enough effect in the signal ratio in the repeat runs, with a control signal flat (not every such curve was filed as active); inconclusive = weak or mixed curves; inactive = flat fitted curve, though single readings scatter; the % refers to the signal ratio.

Test: qHTS assay for small molecule activators of the heat shock response signaling pathway (AID 743210)
Details: HeLa HSE-bla reporter, beta-lactamase ratio, 5 h; series mostly up to 62.6 µM; activation: at the top concentration
Description: U.S. Tox21 Program National Center for Advancing Translational Sciences [NCATS] NIH Chemical Genomics Center [NCGC] U.S. Environmental Protection Agency [EPA] National Institutes of Environmental Health Sciences [NIEHS] National Toxicology Program [NTP] U.S. Food and Drug Administration [FDA] Tox21 Assay Overview: Various chemicals, environmental and physiological stress conditions may lead to the activation of heat shock response/ unfolded protein response (HSR/UPR). There are three heat shock transcription factors (HSFs) (HSF-1, -2, and -4) mediating transcriptional regulation of the human HSR. To identify the compounds that activate HSR signaling, HSE-bla HeLa cell line (Invitrogen, Carlsbad, CA, USA) containing a beta-lactamase reporter gene under the control of the heat shock response elements was used to screen the Tox21 10K compound library.
Tox21 Assay Protocol Summary: The CellSensor HSE-bla HeLa cells (Invitrogen, Carlsbad, CA, USA) were dispensed at 1500 cells/6uL/well into 1536-well black wall/clear bottom plates using a Multidrop combi (Thermo Fisher Scientific, Waltham, MA) dispenser. After the assay plates were incubated at 37 C and 5% CO2 overnight, 23 nL of compounds dissolved in DMSO, positive controls or DMSO only was transferred to the assay plate by a Pintool station (Kalypsys, San Diego, CA). The plates were incubated at 37 C for 5 h. After 1 uL of LiveBLAzerTM B/G FRET substrate was added using a Flying Reagent Dispenser (Beckman Coulter, Indianapolis, IN, USA), the plates were incubated at room temperature for 2.5 h, and fluorescence intensity was measured by an Envision plate reader (PerkinElmer, Shelton, CT).
% is scaled to controls: 0 for no effect and ±100 for the full control effect.

In order of rising “activation” value:
1. C1CCCNCCC1  -1.97%
2. COC(=O)c1ccc(I)cc1S(=O)(=O)NC(=O)Nc1nc(C)nc(OC)n1  -1.35%
3. CCCC(=O)Nc1ccc(O)c(C(C)=O)c1  -1.25%
4. Cc1oc(-c2ccccc2)nc1CCOc1cccc2c1ccn2CCC(=O)O  -0.994%
5. OC(C#CCN1CCCC1)(c1ccccc1)c1ccccc1  -0.852%
6. O=C1OC(CN2CCOCC2)CN1/N=C/c1ccc([N+](=O)[O-])o1 (stereo not given)  -0.82%
7. CCCCOC(=O)CCCCCCCC(=O)OCCCC  -0.634%
8. O=C(NCC1CN(c2ccc(N3CCOCC3=O)cc2)C(=O)O1)c1ccc(Cl)s1 (stereo not given)  -0.604%
9. COc1cc2nc(Cl)nc(N)c2cc1OC  -0.54%
10. OCc1cc(C(O)CNCCCCCCOCCCCc2ccccc2)ccc1O (stereo not given)  -0.396%
11. COc1cc2nc(N(C)CCCNC(=O)C3CCCO3)nc(N)c2cc1OC (stereo not given)  -0.25%
12. CC(C)(O)c1ccc(CNC(=O)c2cccnc2Oc2ccc(F)cc2)cc1  -0.221%
13. C[C@@H]1C[C@H]2[C@@H]3CCC4=CC(=O)C=C[C@]4(C)[C@@]3(F)[C@@H](O)C[C@]2(C)[C@@]1(O)C(=O)COC(=O)c1ccncc1  -0.125%
14. CCn1cc(C(=O)O)c(=O)c2cnc(N3CCNCC3)nc21  -0.101%
15. CCOC(=O)C(=O)CCc1ccccc1  -0.1%
16. O=C1c2ccccc2S(=O)(=O)N1CCCCN1CCN(c2ncccn2)CC1  -0.1%
17. CC(C)Cc1ccc(C(C)C(=O)OCc2ccccn2)cc1 (stereo not given)  -0.0923%
18. CC(=O)OC[C@H]1O[C@@H](n2ncc(=O)[nH]c2=O)[C@H](OC(C)=O)[C@@H]1OC(C)=O  -0.092%
19. C#CCN(C)CCCOc1ccc(Cl)cc1Cl  -0.025%
20. CNCCCCOc1ccccc1Cc1ccccc1  0%
21. CN1CCC(=C2c3ccccc3Sc3ccccc32)CC1  0.025%
22. O=C(O)c1nc(Cl)c(Cl)c(Cl)c1Cl  0.0276%
23. CN1CCN(C(c2ccccc2)c2ccccc2)CC1  0.0403%
24. CC(C)O.CC(C)O.CCOC(=O)/C=C(\C)O.CCOC(=O)/C=C(\C)O.[Ti]  0.266%
25. CN(C)c1ccc(CCO)cc1  0.526%
26. CCN(CC)c1ccc2c(-c3ccccc3C(=O)O)c3ccc(=[N+](CC)CC)cc-3oc2c1  0.629%
27. CCOc1ccc(O)cc1  0.712%
28. CCO[Si](CCCCl)(OCC)OCC  0.769%
29. Cc1cccc(C)c1NC(=O)CN(CC(=O)O)CC(=O)O  0.963%
30. Nc1cccc(S(=O)(=O)c2cccc(N)c2)c1  0.983%
31. CCCCC1=NC2(CCCC2)C(=O)N1Cc1ccc(-c2ccccc2-c2nn[nH]n2)cc1  1.32%
32. CCCCC(CC)CN1C(=O)C2C3C=CC(C3)C2C1=O (stereo not given)  2.3%
33. CC1=CC[C@H](C(C)C)C=C1  2.79%
34. CNCCCN1c2ccccc2CCc2ccccc21  3.2%
35. CN(Cc1ccc(C(C)(C)C)cc1)Cc1cccc2ccccc12  4.88%
36. O=C(Nc1ccccc1)c1ccccc1O  5.61%

In order of falling “activation” value:
1. CC(C)C[C@H]1C(=O)N2CCC[C@H]2[C@]2(O)O[C@](NC(=O)[C@@H]3C=C4c5cccc6[nH]c(Br)c(c56)C[C@H]4N(C)C3)(C(C)C)C(=O)N12  1.59% [at 29.1 µM]
2. Cc1[nH]c(C)c(Cl)c(=O)c1Cl  -0.296% [at 29.1 µM]

`O=C(O)CNCC(=O)O` showed an activation of -0.342% [at 5.95 µM].

For `C=C(C)C(=O)OCC`, the “activation” value was -1.76% [at 81.1 µM].
